Assay results: PubChem BioAssay (NCATS)
Several values for one entry are separate records, joined by “and”; a condition that tells them apart may be missing. Equal values may be shown once. Inconclusive results are not listed. A number with no mark means an inactive call. Activity calls are given as the source filed them. Calls come from the whole dose curve; as a rule, active = well fitted curve in the direction sought with a large enough effect; inconclusive = small, poorly fitted or top-dose-only effect, or another doubt; inactive = no such curve, though single readings can be large; an effect the other way counts as inactive or inconclusive.

Key:
[1] = target: Cellular tumor antigen p53 (Homo sapiens) (UniProt P04637); test: Primary qHTS for small molecule compounds that upregulate eGFP-tagged delta133p53alpha (in N-terminal) cells. (AID 2060322); details: NCI-H358 eGFP-delta133p53alpha fluorescence, 24 h; activation: stronger effect = higher value; note: nearly all actives have a fitted effect of over 75% in size; note: potency is the fitted concentration of half-maximal effect;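 for activation: cells pre-induced with doxycycline then dosed without doxycycline; 0% = DMSO vehicle and 100% = reference activator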
Sequence of Cellular tumor antigen p53 (Homo sapiens) (P04637 whole entry, looked up): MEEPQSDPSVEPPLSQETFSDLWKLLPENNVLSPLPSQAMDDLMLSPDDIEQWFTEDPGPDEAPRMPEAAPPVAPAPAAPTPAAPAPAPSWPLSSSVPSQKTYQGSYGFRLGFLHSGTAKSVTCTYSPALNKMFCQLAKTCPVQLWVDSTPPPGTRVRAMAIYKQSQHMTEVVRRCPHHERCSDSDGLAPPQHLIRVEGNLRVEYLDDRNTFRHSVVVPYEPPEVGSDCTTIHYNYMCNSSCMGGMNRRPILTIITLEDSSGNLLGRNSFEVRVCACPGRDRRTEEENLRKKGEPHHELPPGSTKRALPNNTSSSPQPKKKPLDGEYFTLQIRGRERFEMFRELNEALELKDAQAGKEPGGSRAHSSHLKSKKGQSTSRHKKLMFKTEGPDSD
In short: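 NCI-H358 cells pre-induced 24 h with 10 ng/ml doxycycline for eGFP-delta133p53alpha, plated dox-free and exposed 24 h at 37C to titrated compounds. Fixed, Hoechst-stained; gated GFP peak intensity by laser scanning cytometry, normalized to DMSO (0%) and 57.5 uM 5-azacytidine (100%).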

[2] = target: Retinaldehyde dehydrogenase 3 (Homo sapiens) (UniProt P47895); test: qHTS for Inhibitors of the Aldehyde Dehydrogenase Family (ALDH1A3) Confirmatory screens (AID 2061311); details: ALDH inhibition qHTS; series mostly up to 46 µM; note: nearly all actives have a fitted effect of over 60% in size; note: potency is the fitted concentration of half-maximal effect
[3] = target: Retinaldehyde dehydrogenase 3 (Homo sapiens) (UniProt P47895); test: qHTS for Inhibitors of the Aldehyde Dehydrogenase Family (ALDH1A3) Validation screen (AID 2061312); details: ALDH1A3 enzyme inhibition qHTS validation, fluorescence; series mostly up to 84.7 µM; note: nearly all actives have a fitted effect of over 45% in size; note: potency is the fitted concentration of half-maximal effect
[4] = target: Retinaldehyde dehydrogenase 3 (Homo sapiens) (UniProt P47895); test: qHTS for Inhibitors of the Aldehyde Dehydrogenase Family (ALDH1A3) Primary screen (AID 2061315); details: ALDH inhibition qHTS; series mostly up to 56 µM; note: potency is the fitted concentration of half-maximal effect
[5] = target: Aldehyde dehydrogenase 1A1 (Homo sapiens) (UniProt P00352); test: qHTS for Inhibitors of the Aldehyde Dehydrogenase Family (ALDH1A1) Confirmatory screens (AID 2061316); details: ALDH inhibition qHTS; series mostly up to 47.3 µM; note: potency is the fitted concentration of half-maximal effect; nearly all actives have a fitted effect of over 65% in size
[6] = target: Aldehyde dehydrogenase, mitochondrial (Homo sapiens) (UniProt P05091); test: qHTS for Inhibitors of the Aldehyde Dehydrogenase Family (ALDH2) Primary screen (AID 2061308); details: ALDH2 enzyme inhibition qHTS, 1536-well; series mostly up to 56 µM;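 note: plate controls were vehicle for no effect and reference inhibitor for full effect; nearly all actives have a fitted effect of over 55% in size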
[7] = BET inhibitor-based combinations targeting novel dependencies in MECOM-rearranged (r) AML: AML-194 cell line (AID 2202237; note: nearly all actives have a fitted effect of over 40% in size; note: potency is the fitted concentration of half-maximal effect); details: AML-194 (MECOM-r AML) viability, CellTiter-Glo, 48 h; series mostly up to 46 µM
In short: (§1)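 AML cell lines seeded at 500 cells/well, treated with 11-point dose curves for 48 h. Viability by CellTiter-Glo luminescence, normalised to DMSO and empty wells; activity expressed as AUC and per-cell-line Z-transformed AUC.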

[8] = BET inhibitor-based combinations targeting novel dependencies in MECOM-rearranged (r) AML: SET-2 cell line (AID 2202231); details: SET-2 AML cells viability, CellTiter-Glo luminescence, 48 h; viability: stronger effect = lower value, concentration not given here; note: nearly all actives have a fitted effect of over 35% in size; note: potency is the fitted concentration of half-maximal effect;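 for viability: plate controls were DMSO treated cells for no effect and wells without cells for full effect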
In short: as §1

[9] = BET inhibitor-based combinations targeting novel dependencies in MECOM-rearranged (r) AML: OCI-AML3 cell line (AID 2202232); details: CellTiter-Glo luminescence, 48 h; Potency: OCI-AML3 viability; series mostly up to 46 µM; note: potency is the fitted concentration of half-maximal effect; nearly all actives have a fitted effect of over 35% in size
In short: as §1

[10] = BET inhibitor-based combinations targeting novel dependencies in MECOM-rearranged (r) AML: MV-4-11 cell line (AID 2202233); details: MV-4-11 AML viability, CellTiter-Glo luminescence, 48 h; series mostly up to 46 µM; note: nearly all actives have a fitted effect of over 45% in size; note: potency is the fitted concentration of half-maximal effect
In short: (§2)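 Cells at 500/well were exposed for 48 hr to MIPE v5.0 drugs as 11-point dose curves. Viability was read by CellTiter-Glo luminescence and normalized to DMSO and empty-well controls. Activity was expressed as AUC and per-cell-line Z-AUC.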

[11] = BET inhibitor-based combinations targeting novel dependencies in MECOM-rearranged (r) AML: HNT-34 cell line (AID 2202234); details: HNT-34 AML viability, CellTiter-Glo luminescence, 48 h; series mostly up to 46 µM; note: potency is the fitted concentration of half-maximal effect; nearly all actives have a fitted effect of over 35% in size
In short: as §2

[12] = BET inhibitor-based combinations targeting novel dependencies in MECOM-rearranged (r) AML: UCSD-AML1 cell line (AID 2202235); details: UCSD-AML1 AML cells viability, CellTiter-Glo, 48 h; series mostly up to 46 µM; note: nearly all actives have a fitted effect of over 40% in size; note: potency is the fitted concentration of half-maximal effect
In short: as §2

[13] = BET inhibitor-based combinations targeting novel dependencies in MECOM-rearranged (r) AML: AML-191 cell line (AID 2202236; note: nearly all actives have a fitted effect of over 35% in size; note: potency is the fitted concentration of half-maximal effect); details: AML-191 viability, CellTiter-Glo luminescence, 48 h; series mostly up to 46 µM
In short: as §1

**Q.** Which activation [1] does the source give for `CC1=C(C(=O)OC2CCCCC2)C(c2ccc([N+](=O)[O-])cc2)C2=C(CC(C)(C)CC2=O)N1` (stereo unspecified) here?
**A.** Its activation is 7.16%.

**Q.** And the Potency [2]?
**A.** Its Potency is 2250 nM (active).

**Q.** What about the Potency [3] of the same compound?
**A.** Its Potency is 5620 nM (active).

**Q.** What about the Potency [4] of the same compound?
**A.** Its Potency is 7080 nM (active).

**Q.** What about the Potency [5] of the same compound?
**A.** The Potency was 10100 nM (active).

**Q.** What does the source list for `Cc1ccc(S(=O)(=O)Nc2cc(Cl)ccc2C(=O)Nc2nc(-c3ccccc3)cs2)cc1`?
**A.** activation [1]: 7.51%; Potency [6]: inactive; Potency [4]: inactive; Potency [7]: 7420 nM (active)

**Q.** For `CNC(=O)c1ccccc1Nc1nc(Nc2ccc(N3CCOCC3)cc2OC)ncc1Cl`, which Potency [1] is on record?
**A.** The Potency was 3.06 µM (active) and 21.3 µM (active).

**Q.** And the Potency [6]?
**A.** The Potency was “inactive”.

**Q.** What about the Potency [8] of the same compound?
**A.** The Potency was 16600 nM (active).

**Q.** And the Potency [9]?
**A.** Its Potency is 833 nM (active).

**Q.** And the Potency [10]?
**A.** The Potency was 263 nM (active).

**Q.** What about the Potency [11] of the same compound?
**A.** The Potency was 1320 nM (active).

**Q.** What about the Potency [12] of the same compound?
**A.** The Potency was 2350 nM (active).

**Q.** For `COc1ccc(Cn2ccc3ccc(C(=O)NO)cc32)cc1`, which activation [1] is on record?
**A.** The activation was 20.3% and -6.7%.

**Q.** And the Potency [6]?
**A.** The Potency was “inactive”.

**Q.** What about the Potency [10] of the same compound?
**A.** Its Potency is 20900 nM (active).

**Q.** What about the Potency [7] of the same compound?
**A.** The Potency was 18600 nM (active).

**Q.** With `Cc1c(CN2CCN(S(C)(=O)=O)CC2)sc2c(N3CCOCC3)nc(-c3cnc(N)nc3)nc12` as the compound, how does the activation [1] read?
**A.** Its activation is -10.7%.

**Q.** What about the Potency [6] of the same compound?
**A.** Its Potency is “inactive”.

**Q.** What about the Potency [9] of the same compound?
**A.** Its Potency is 590 nM (active).

**Q.** And the Potency [10]?
**A.** The Potency was 1320 nM (active).

**Q.** What about the Potency [11] of the same compound?
**A.** The Potency was 1660 nM (active).

**Q.** What about the Potency [12] of the same compound?
**A.** The Potency was 186 nM (active).

**Q.** And the Potency [13]?
**A.** Its Potency is 590 nM (active).

**Q.** What does the source list for `N#C/C(=C\c1ccc(O)c(O)c1)C(=O)Nc1ccccc1`?
**A.** activation [1]: -12.1%; Potency [2]: 2250 nM (active)

**Q.** Which activation [1] does the source give for `C=C1CCC2C(C)(COC(C)=O)CCCC2(C)C1CCC(C)CC(=O)O` (stereo unspecified) here?
**A.** Its activation is -12.2%.

**Q.** And the Potency [2]?
**A.** The Potency was “inactive”.

**Q.** What about the Potency [4] of the same compound?
**A.** The Potency was “inactive”.

**Q.** Which activation [1] does the source give for `CC1OC2OC(=O)C3(C)CC4C5(CO5)C5=CC(=O)OC(C)(C)C5=CC(=O)C4(C)C(C1=O)C23` (stereo unspecified) here?
**A.** The activation was 12.2%.

**Q.** And the Potency [4]?
**A.** The Potency was “inactive”.

**Q.** For `Cc1ccccc1C(C(=O)NC1CCCCC1)N(C(=O)Cn1ccnc1C)c1cccc(F)c1` (stereo unspecified), which activation [1] is on record?
**A.** The activation was -12.7% and -11.5%.

**Q.** What about the Potency [3] of the same compound?
**A.** Its Potency is “inactive”.

**Q.** And the viability [8]?
**A.** Its viability is 116%.

**Q.** And the Potency [10]?
**A.** Its Potency is “inactive”.

**Q.** And the Potency [12]?
**A.** Its Potency is “inactive”.

**Q.** And the Potency [13]?
**A.** The Potency was “inactive”.

**Q.** And the Potency [7]?
**A.** The Potency was “inactive”.
